# Where “and” joins values, the source holds several entries; their conditions need not be identical. Equal entries are not always repeated. Results filed as inconclusive are left out. Unmarked numbers belong to inactive results. Calls of active or inactive are those of the source. Calls come from the whole dose curve; as a rule, active = well fitted inhibition curve with a large enough effect; inconclusive = small, poorly fitted or top-dose-only effect; inactive = flat fitted curve, though single readings scatter.
# Key:
# [1] = tested on: CRL-7250; assay: Cytotoxic Profiling of Annotated Libraries Using Quantitative High-Throughput Screening (AID 1296008); details: Five cell lines viability, CellTiter-Glo ATP luminescence, 48-72 h; max response: hits give low values; note: potency is the fitted concentration of half-maximal effect; for max response: % is set by controls: 0 for no effect and ±100 for the full control effect
# Summary of the method: (§1)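 Compounds were pin-transferred onto cells and incubated 48 or 72 hr at 37 degree Celsius, 95% humidity. CellTiter-Glo was added, plates sat 10 min at room temperature, then ATP-coupled luminescence was imaged as the viability read-out.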
# [2] = tested on: HaCat; assay: as above; details: Five cell lines viability, CellTiter-Glo ATP luminescence, 48-72 h; max response: hits give low values
# Summary of the method: as §1
# [3] = tested on: KB-3-1; assay: as above; details: Five cell lines viability, CellTiter-Glo ATP luminescence, 48-72 h; max response: hits give low values
# Summary of the method: as §1
# [4] = tested on: NIH3T3; assay: as above; details: Five cell lines viability, CellTiter-Glo ATP luminescence, 48-72 h; max response: hits give low values
# Summary of the method: as §1
# [5] = tested on: MCC-13; assay: qHTS assay to identify novel small-molecules to repurpose for Merkel cell carcinoma treatment (AID 1296009); details: MCC and control cell lines, CellTiter-Glo viability, 72 h; series mostly up to 46 µM
# Summary of the method: (§2)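 Luminescence from CellTiter-Glo, read 10 min after addition at room temperature, reported viability following a 72 hr, 37 degree celsius treatment with NPC or MIPE compounds in titration; values normalized to plate controls.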
# [6] = tested on: HACAT; assay: as above; details: MCC and control cell lines, CellTiter-Glo viability, 72 h; at 44.8 µM (top of the series) unless noted
# Summary of the method: as §2
# [7] = tested on: TAB165; assay: qHTS profiling for inhibitors of Plasmodium falciparum proliferation (AID 504749);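 note: 0% = DMSO vehicle and full inhibition = artemisinin control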; details: P. falciparum in erythrocytes, SYBR Green DNA, 72 h; series mostly up to 28.7 µM
# Summary of the method: (§3)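 Fluorescence of SYBR Green-bound parasite DNA, read at 485/535 nm, served as the growth measure. Infected erythrocytes were cultured with compound 72 h; artemisinin (0.29 uM) and DMSO wells defined the normalization range.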
# [8] = tested on: W2; assay: as above; details: P. falciparum in erythrocytes, SYBR Green DNA, 72 h; series mostly up to 28.7 µM
# Summary of the method: as §3
# [9] = tested on: HEK293; assay: Cytotoxic Profiling of Annotated Libraries Using Quantitative High-Throughput Screening (AID 1296008); details: Five cell lines viability, CellTiter-Glo ATP luminescence, 48-72 h; max response: hits give low values; note: potency is the fitted concentration of half-maximal effect; for max response: % is set by controls: 0 for no effect and ±100 for the full control effect
# Summary of the method: as §1
# Note: nearly all actives have a fitted effect of over 60% in size.
smiles,measurement,setting,value
COc1ccc2ccc(=O)oc2c1CC=C(C)C,max response,[1],-22%
same,max response,[2],-6.16%
same,outcome,[3],inactive
same,max response,[4],-31.4%
same,Potency,[5],inactive
c1ccc(-c2oc3ncnc(NC[C@@H]4CCCO4)c3c2-c2ccccc2)cc1,max response,[1],-6.45%
same,max response,[2],-3.81%
same,Potency,[4],14.6 µM (active)
same,Potency,[5],inactive
CCNC(=O)Nc1ccc(Oc2ncnc(N)c2C=NOC)cc1Cl,outcome,[1],inactive
same,outcome,[2],inactive
same,max response,[4],4.69%
same,outcome,[6],inactive
same,Potency,[5],inactive
COc1ccc2c(c1)CC[C@H]1[C@@H]2CC[C@]2(C)[C@@H](NCCCCCCN3C(=O)C=CC3=O)CC[C@H]12,max response,[1],-3.42%
same,max response,[2],1.55%
same,max response,[3],-4.66%
same,max response,[4],-1.24%
same,Potency,[5],inactive
Cc1c(-c2cccc3c(CCCOc4cccc5ccccc45)c(C(=O)O)n(Cc4cccnc4)c23)c(COc2ccc(N3CCN([S+](=O)([O-])N(C)C)CC3)cc2)nn1C,max response,[1],-2.89%
same,max response,[2],-5.9%
same,max response,[4],-4.88%
same,Potency,[5],inactive
O=S(=O)(O)c1ccc2cc(N=Nc3cc(S(=O)(=O)O)c4cccnc4c3O)ccc2c1,max response,[1],-1.21%
same,max response,[2],-5.73% and 2.13%
same,max response,[3],-11.7% and -5.81%
same,max response,[4],-3.13% and 2.59%
same,Potency,[5],inactive
CNC(=O)c1cc(COc2nnc(Nc3ccc(Cl)cc3)c3ccoc23)ccn1,max response,[1],-22.5%
same,max response,[2],1.3%
same,max response,[3],-2.71%
same,max response,[4],-16.8%
same,Potency,[5],inactive
Cc1cc(CS(=O)(=O)c2ccccc2)cc(OCc2ccc(CN3CCC[C@H]3CO)cc2)c1,Potency,[1],1.32 µM (active)
same,Potency,[2],1.48 µM (active)
same,Potency,[3],3.72 µM (active)
same,Potency,[4],2.96 µM (active)
same,Potency,[5],inactive
CCCCN(CCCC)CC(O)c1cc(Cl)cc2c1-c1ccc(Cl)cc1C2=Cc1ccc(Cl)cc1 (stereo unspecified),max response,[1],-1.5%
same,outcome,[2],inactive
same,max response,[3],3.8%
same,outcome,[4],inactive
same,outcome,[6],inactive
same,Potency,[5],inactive
CCCCC(C)(C)[C@H](O)C=C[C@H]1[C@H](O)CC(=O)[C@H]1CC=CCCCC(=O)O,max response,[1],-10.4%
same,outcome,[2],inactive
same,outcome,[3],inactive
same,outcome,[6],inactive
same,Potency,[5],inactive
CN1CC(=O)N2C(Cc3c([nH]c4ccccc34)[C@H]2c2ccc3c(c2)OCO3)C1=O (stereo partly specified),Potency,[7],inactive
same,Potency,[8],inactive
same,max response,[1],-5.59%
same,max response,[2],4.52%
same,max response,[3],-12.7%
same,Potency,[5],inactive
Nc1ncnc2c1c(-c1cccc(OCc3ccccc3)c1)cn2C1CC(CN2CCC2)C1 (stereo unspecified),outcome,[1],inactive
same,max response,[2],4.36%
same,Potency,[3],23.1 µM (active)
same,Potency,[4],23.5 µM (active) and 4.61 µM (active)
same,Potency,[5],inactive
C#C[C@]1(O)CC[C@H]2[C@H]3CCc4cc(OC)ccc4[C@H]3CC[C@@]21C,max response,[1],-5.04%
same,max response,[2],0.906%
same,max response,[3],-15.5%
same,max response,[4],2.86%
same,Potency,[5],inactive
CC(C)c1onc(-c2c(Cl)cccc2Cl)c1COc1ccc(C=Cc2cccc(C(=O)O)c2)c(Cl)c1,max response,[1],-1.7%
same,max response,[2],-7.35%
same,max response,[3],6.78%
same,max response,[4],4.7%
same,Potency,[5],inactive
COc1ccc(C=CC(=O)Nc2ccccc2C(=O)O)cc1OC,max response,[1],-5.04%
same,max response,[2],-7.89%
same,max response,[3],7.16%
same,max response,[4],0.371%
same,Potency,[5],inactive
CC[C@H](C=C[C@@H](C)[C@H]1CC[C@H]2[C@@H]3CC=C4C[C@@H](O)CC[C@]4(C)[C@@H]3CC[C@]12C)C(C)C,max response,[1],-16.3%
same,max response,[2],-3.88%
same,max response,[3],2.61%
same,max response,[4],3.97%
same,Potency,[5],inactive
O=C(Nc1cccc(C(F)(F)F)c1)Nc1cc(S(=O)(=O)NC2CC2)ccc1-c1ccsc1,max response,[1],-35.6%
same,max response,[2],-22.2%
same,max response,[4],-27%
same,Potency,[5],inactive
OC[C@H]1O[C@@H](O[C@H]2[C@@H](O)[C@@](O)(CO)O[C@@H]2CO)[C@H](O)[C@@H](O)[C@@H]1O,max response,[1],-0.0942%
same,max response,[2],1.22%
same,max response,[3],-0.101%
same,max response,[4],2.52%
same,Potency,[5],inactive
COc1ccc(-c2nc3ccc(C4=NNC(=O)CC4C)cc3[nH]2)cc1 (stereo unspecified),outcome,[1],inactive
same,max response,[3],-4.82%
CN(C)N=Nc1nc[nH]c1C(N)=O,Potency,[9],3.72 µM (active)
same,Potency,[2],18.7 µM (active)
same,Potency,[3],4.69 µM (active)
same,max response,[4],-2.97%
same,Potency,[5],inactive
CCc1cc(-c2n[nH]c(C)c2-c2ccc3c(c2)OCCO3)c(O)cc1O,Potency,[9],11.8 µM (active)
same,Potency,[2],7.43 µM (active)
same,Potency,[4],8.33 µM (active)
CCN(CCO)CCCOc1ccc2c(Nc3cc(CC(=O)Nc4cccc(F)c4)[nH]n3)ncnc2c1,max response,[1],-19.9%
same,max response,[3],-29.8%
same,max response,[4],-28.4%
same,Potency,[5],inactive
NS(=O)(=O)c1ccc(Nc2nc(OCC3CCCCC3)c3[nH]cnc3n2)cc1,Potency,[9],18.4 µM (active)
same,max response,[2],-17.9%
same,Potency,[3],14.8 µM (active)
same,Potency,[5],inactive
C#CCN(C)CC1=Cc2ccccc2Oc2ccccc21,max response,[1],-16.4%
same,max response,[3],-4.88%
same,max response,[4],-28.1%
same,Potency,[5],inactive

# — PubChem BioAssay (NCATS)
